# Compound activity from PubChem.
# Most compounds without a hit are left out; they make up all but 3.4% or so of the library.
# PGC1a acetyl inh: PGC1a acetylation modulation, inhibitor mode. U2OS PGC1a acetylation, AlphaScreen anti-acetyl-lysine; with virally co-expressed GCN5 acetyltransferase. inhibition, % at 15.6 µM. actives 0.17% (n = 350,000);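 active = every replicate shows inhibition of at least 40%; inconclusive = mean inhibition at least 40% but some replicate below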;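 also: 0% = neutral control wells and 100% = positive control wells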
# LGR2 inh: inhibitors of bursicon-induced Drosophila LGR2 receptor cAMP signaling. HEK293 LGR2, CRE-luciferase, bursicon-stimulated, 4 h. inhibition, % at 9.99 µM. actives 0.35% (n = 380,000). AID 720647;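 active = drop in luminescence signal, shown as inhibition above about 50% in the replicate tests, limit read from the data, passing the limit was not always enough; inconclusive = probably only some replicates passing the limit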;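 also: agonist challenge used bursicon conditioned medium at about half maximal strength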
# SIRT5 block: blocks human SIRT5 desuccinylation of peptide | Q9NXA8 | Purified SirT5, succinyl-peptide AMC, trypsin-coupled fluorescence | inhibition, % at 15 µM | actives 1.1% (n = 330,000) | AID 652115; in the data active = inhibition above about 15%; inconclusive = no clear call, values can overlap the other calls
# Target sequence (Q9NXA8 whole entry, looked up): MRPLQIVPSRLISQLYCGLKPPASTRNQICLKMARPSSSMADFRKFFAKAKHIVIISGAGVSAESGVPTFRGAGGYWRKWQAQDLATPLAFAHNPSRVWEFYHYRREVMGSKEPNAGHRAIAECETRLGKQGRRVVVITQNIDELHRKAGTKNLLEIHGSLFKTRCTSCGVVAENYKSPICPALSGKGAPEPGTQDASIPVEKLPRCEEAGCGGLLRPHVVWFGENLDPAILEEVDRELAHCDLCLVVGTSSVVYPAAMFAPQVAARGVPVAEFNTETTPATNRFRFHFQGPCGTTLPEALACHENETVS
# rRNA inh HTS: inhibitors of bacterial rRNA selective over humanized ribosomes. GFP signal change (wild-type ribosome), % (concentration not given with the values). actives 1.6% (n = 350,000). AID 720706. E. coli WT GFP vs humanized-ribosome RFP mutants, fluorescence, 24 h; hits give low values; DMSO median 0, no signal -100;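 active = significant combined selectivity score with lowered wild-type GFP, culture density cut under 30%, mutant RFP and density less affected; inactive = any of these conditions unmet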
# EWS-Fli block: inhibitors of EWS/Fli oncoprotein transcriptional activity; actives 0.67% (n = 350,000); inhibition, % at 12.6 µM; A673 NR0B1-luciferase reporter, viability-normalised;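 active = mean inhibition of at least 50% after viability correction, with every replicate also passing that limit; inconclusive = mean reaches 50% but only one of two replicates passes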;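 also: firefly luciferase signal divided by Alamar Blue viability fluorescence both relative to DMSO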
# PAX8 reporter: lowers PAX8-driven luciferase in RMG-I cells | RMG-I TPO-luciferase reporter, SteadyGlo, 24 h | inhibition, % at 12.6 µM | actives 1.2% (n = 360,000) | AID 652154;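 active = mean replicate inhibition at least 60% with every replicate also reaching 60%; inconclusive = only one of the two criteria is met; inactive = mean below 60% and not all replicates reaching 60%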;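 also: luciferase light reporting Pax8 driven TPO promoter activity; plate controls were median of neutral control wells for no effect and mitoxantrone controls for full effect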
# Starred values were filed as active, the others as inactive; ? = inconclusive; / = not tested or not shown; ! = not confirmed by another sample.
SMILES,PGC1a acetyl inh,LGR2 inh,SIRT5 block,rRNA inh HTS,EWS-Fli block,PAX8 reporter
CCOc1cc(/C=C2\CN(C)C/C(=C\c3ccc(O)c(OCC)c3)C2=O)ccc1O,53*,4,0,-32,53*,5
CC(C)NC(=O)Nc1ccc2c(c1)C(=O)N([C@H](C)CO)C[C@H](C)[C@H](CN(C)C(=O)Cc1ccccc1)OCCCC[C@H](C)O2,3,16,19*,-2,/,8
COC(=O)[C@@]12C[C@@H](CC(=O)N3CCN(C(=O)c4ccco4)CC3)C(=O)N(Cc3ccco3)C1=CCC(C)(C)C2,/,-10,0,6,0,87*
O=C1c2ccccc2CCc2ccccc21,-4,-14,-1,-5,-12,-2
COc1cccc(CNC(=O)[C@@H]2CCCN2)c1,/,-7,25*,3,8,2
CCC1CCCCN1C(=O)CCCOc1ccccc1 (stereo not drawn),-4,/,/,/,/,/
Brc1ccc(CNc2ccc3ncccc3c2)cc1,2,-87,-2,-29*,-119,-127
COC(=O)C1CN(C(=O)COc2ccc(C)cc2)c2ccccc2O1 (stereo not drawn),-3,-7,35*,8,-5,7
O=C(NCCc1ccc(C(F)(F)F)cc1)C1CCC(=O)N(CCCc2ccccc2)C1 (stereo not drawn),7,9,-3,-46*,1,12
N#Cc1ccc(/C=C/C(=O)c2cccnc2)cc1,-10,81*,-4,0,-6,1
O=C(Nc1ccc(F)cc1)N1CC(=O)N2[C@H](CO)[C@H](c3ccc(C#Cc4ccccc4)cc3)[C@@H]2C1,/,/,/,-8,/,/
COc1ccc2c3c(n(C)c2c1)[C@@H](CO)N(C(=O)c1cnccn1)CC31CCN(C(=O)c2cnccn2)CC1,/,7,-2,4,-12,/
COC(=O)c1cn(C(=O)c2ccc(C)cc2)c2ccccc12,2,0,/,-7,2,-14
C=CCNc1ccc2c(c1)OC[C@@H](CC(C)C)NS2(=O)=O,/,4,-3,9,-3,-2
CCCCOc1ccc(C(O)C(CN2CCOCC2)c2ccccc2)cc1 (stereo not drawn),-1,10,15*,1,10,21
C[C@@H]1CN([C@@H](C)CO)C(=O)c2cc(NC(=O)CCC(F)(F)F)ccc2O[C@@H](C)CCCCO[C@H]1CN(C)Cc1ccc(C(F)(F)F)cc1,-1,7,9,2,10,75*
C[C@H]1CN([C@@H](C)CO)C(=O)c2cc(NC(=O)Nc3ccccc3)ccc2O[C@H]1CN(C)Cc1ccc(Cl)c(Cl)c1,-1,5,/,0,19,/
C/C=C/c1ccc2c(c1)O[C@@H](CN(C)C(=O)CN(C)C)[C@H](C)CN([C@H](C)CO)S2(=O)=O,-9,-8,-3,2,-10,/
COc1ccc2c3c([nH]c2c1)[C@@H](CO)N(C(=O)Nc1ccc(F)cc1)CC31CN(S(=O)(=O)c2ccc(C)cc2)C1,4,17,-6,-1,0,68*
C[C@@H]1CCCCO[C@@H](CN(C)S(C)(=O)=O)[C@H](C)CN([C@@H](C)CO)C(=O)c2cc(NS(=O)(=O)c3cn(C)cn3)ccc2O1,-3,-4,-2,3,-7,/
COc1ccc2c3c([nH]c2c1)[C@H](CO)N(C(=O)C1CCCCC1)CC31CCN(S(C)(=O)=O)CC1,-7,-8,/,2,2,/
FC(F)(F)c1cnc(Oc2ccccc2-c2nnco2)c(Cl)c1,/,1,-2,-1,/,/
CCCC(=O)OCCNc1cc(Sc2nc3ccccc3[nH]2)c2nonc2c1[N+](=O)[O-],21,-5,/,/,/,86*
O=C(C1CCCC1)N1CC2(C1)[C@H](c1ccccc1)[C@H](CO)N2CC1CC1,-5,-6,-1,-3,9,1
C[C@H](CO)N1C[C@H](C)[C@@H](CN(C)C(=O)Nc2ccc(C(F)(F)F)cc2)OCCCC[C@H](C)Oc2ccc(NS(=O)(=O)c3ccccc3)cc2C1=O,9,-1,2,2,-3,-10
SMILES,PGC1a acetyl inh,LGR2 inh,SIRT5 block,rRNA inh HTS,EWS-Fli block,PAX8 reporter
CCOc1ccc(NC(=O)COn2nnc3ccc(S(=O)(=O)N4CCOCC4)cc32)cc1,14,/,4,-29*,16,28
CCNC(=O)[C@@H]1[C@@H](CO)[C@@H]2Cn3c(ccc(-c4cncnc4)c3=O)[C@@H]2N1C(=O)c1ccccc1F,1,-4,-23,3,6,4
COc1ccc2c3c(n(C)c2c1)[C@@H](CO)N(C(=O)Cc1ccccn1)CC31CN(Cc2ccccn2)C1,4,-10,/,1,22,/
COc1cccc(S(=O)(=O)N2C[C@@H]3N[C@H](C2)C3c2ccc(/C=C/c3ccccc3)cc2)c1 (stereo partly drawn),5,18,2,4,-17,92*!
Cc1nc2c(-c3ccccc3)cnn2c(N)c1-c1ccccc1,/,57*,-4,-19,41,-132
COc1ccc(NC(=O)/C=C/c2ccco2)cn1,0,-10,1,22,-73,-170
CN(C)CCCn1c(=O)n(CCc2ccccc2)c(=O)c2c3c(sc21)CCCCC3,-6,/,-3,-49,3,32
C[C@H]1CN([C@@H](C)CO)C(=O)c2cc(C#CCN(C)C)cnc2O[C@H]1CN(C)S(=O)(=O)c1ccccc1,2,5,63*,3,7,/
Cc1nn(-c2ccccc2)c(C)c1/C=N/n1c(-c2ccc(Cl)cc2)n[nH]c1=S,/,-5,17*,/,3,-5
CO[C@@H]1CN(C)C(=O)c2ccc(NC(C)=O)cc2OC[C@H](C)N(C(=O)C2CCOCC2)C[C@H]1C,7,4,1,-1,-10,/
COc1ccccc1C(=O)Nc1ccc2c(c1)C(=O)N(C)[C@H]1CC[C@H](CC(=O)Nc3cccc(C(C)C)c3)O[C@@H]1CO2,/,-23,19*,-1,9,48
Nc1nc(SCc2ccccc2)c2[nH]cnc2n1,-12,-11,-2,1,1,1
COc1ccc(-c2cc(C(=O)N3CCN(c4cccc(C)c4C)CC3)c3ccccc3n2)cc1OC,-21,-2,21*,12,/,/
COc1ccc(Cc2c(-c3cccc(Cl)c3)nc3ccc(C)cn23)c(C)c1,-6,-81,22*,5,-122,-112
O=C(NCc1ccco1)c1ccc(Cl)c(S(=O)(=O)Nc2ccccc2)c1,2,-16,-1,-12,4,-4
C[C@@H]1CCCCO[C@@H](CN(C)C(=O)Nc2ccc(F)cc2)[C@@H](C)CN([C@H](C)CO)C(=O)c2cc(NS(=O)(=O)c3ccc(F)cc3)ccc2O1,-1,-4,/,1,-7,-7
O=c1[nH]c2ccccc2cc1CN(Cc1cccnc1)S(=O)(=O)c1ccc([N+](=O)[O-])cc1,-6,3,4,-21*,/,-9
CCN(CC(=O)Nc1cccc(OC)c1)CC(=O)Nc1ccc(Br)c(C)c1,2,-16,-2,-54*,0,2
CC=Cc1ccc2n(c1=O)C[C@@H]1[C@@H](CO)[C@H](C(=O)NC3CCC3)N(Cc3ccncc3)[C@H]21 (mixture of isomers),7,2,-4,4,-2,-6
CC(C)(O)C#Cc1ccc([C@H]2[C@@H](CO)N3CCCCN(C(=O)c4ccncc4)C[C@@H]23)cc1,3,-14,1,3,-24,3
